# In PubChem BioAssay AID488969 (Vanderbilt High Throughput Screening Facility, 2010):
# The full ranking holds about 110,000 compounds; the median of “z-score” is about -0.1, and the highest 2% start at about 2. The full list was thinned out, with the highest values kept by preference. Calls of active or inactive are those of the source.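 Rule for the calls: active = z-score in the third read window above 3 or below -3; inactive = the rest.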
# Biological target: Metabotropic glutamate receptor 8 (Rattus norvegicus) (UniProt P70579)
# Test: rat mGluR8 modulators via GIRK flux, primary screen, cell-based, thallium flux, HTS (AID 488969)
# Conditions: HEK293 rat mGluR8, GIRK (G protein-gated inwardly rectifying potassium channel) thallium flux, FluoZin2; at 10 µM; stronger effect = higher value; submaximal glutamate (EC20) added with thallium
# Metabotropic glutamate receptor 8 (Rattus norvegicus), sequence (P70579 whole entry, looked up): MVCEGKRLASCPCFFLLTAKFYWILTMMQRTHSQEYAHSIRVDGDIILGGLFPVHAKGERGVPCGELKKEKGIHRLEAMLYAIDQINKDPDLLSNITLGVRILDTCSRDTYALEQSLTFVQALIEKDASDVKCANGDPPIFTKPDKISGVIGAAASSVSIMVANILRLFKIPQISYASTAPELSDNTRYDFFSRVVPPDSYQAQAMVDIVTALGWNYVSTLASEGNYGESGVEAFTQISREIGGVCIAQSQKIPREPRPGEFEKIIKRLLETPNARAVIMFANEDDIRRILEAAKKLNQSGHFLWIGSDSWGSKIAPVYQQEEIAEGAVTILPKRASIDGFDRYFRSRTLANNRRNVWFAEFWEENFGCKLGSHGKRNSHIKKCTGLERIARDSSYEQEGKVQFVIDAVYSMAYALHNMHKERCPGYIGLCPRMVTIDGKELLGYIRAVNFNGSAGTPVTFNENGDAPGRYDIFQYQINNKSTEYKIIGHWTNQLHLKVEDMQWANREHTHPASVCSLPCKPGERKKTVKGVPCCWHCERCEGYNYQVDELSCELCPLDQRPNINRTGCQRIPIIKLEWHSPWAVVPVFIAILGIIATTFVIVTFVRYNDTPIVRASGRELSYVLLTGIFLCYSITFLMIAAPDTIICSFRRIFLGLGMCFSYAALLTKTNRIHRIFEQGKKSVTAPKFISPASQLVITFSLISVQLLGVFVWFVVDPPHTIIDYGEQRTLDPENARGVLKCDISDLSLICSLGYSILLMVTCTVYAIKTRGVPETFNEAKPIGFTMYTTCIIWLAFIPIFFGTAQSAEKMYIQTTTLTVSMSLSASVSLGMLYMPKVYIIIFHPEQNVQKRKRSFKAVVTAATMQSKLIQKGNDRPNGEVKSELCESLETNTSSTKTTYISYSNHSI
row,Structure (SMILES),z-score
1,O=C(CSc1nc2ccsc2c(=O)n1NC(=O)c1ccccc1)Nc1nccs1,-0.202
2,Cc1cc(N2CCCCC2)nc2ccc(NC(=O)c3ccc(Br)o3)cc12,-1.58
3,COCCNC(=O)CN(C(=O)CCC(=O)Nc1cc(C)on1)c1cccc(C)c1C,-0.171
4,Cc1cc(C)cc(NC(=S)N=Nc2c(O)n(C)c3ccc(S(=O)(=O)N4CCOCC4)cc23)c1,0.616
5,O=C(COc1cc(O)c2c(=O)cc(-c3ccccc3)oc2c1)c1ccccc1,0.0143
6,CC(=O)c1cnc(Nc2ccccc2)s1,0.548
7,NC(=O)CSc1nnc(-c2ccc(S(=O)(=O)N3CCCC3)cc2)o1,-0.271
8,Nc1cc2c(cc1C(=O)c1ccccc1)OCCO2,0.199
9,Cc1ccc(OCC(=O)NC(=S)Nc2cccc(NC(=O)c3ccc(Cl)cc3Cl)c2)cc1,0.148
10,Cc1nnc(SCC(=O)N2CCCc3ccccc32)[nH]c1=O,-0.411
11,O=C(COc1ccccc1)NC(=S)N1CCc2ccccc21,10.1 (active)
12,CCOc1cc(-c2cc(-c3ccc(C)cc3)nc(N)c2C#N)ccc1O,-0.244
13,Cn1c(=O)cc(SCC(=O)NCCC2=CCCCC2)c2ccc(Cl)cc21,-0.0516
14,O=C(O)c1cc(NS(=O)(=O)c2ccc(N3CCCCC3)c([N+](=O)[O-])c2)cc(C(=O)O)c1,-0.105
15,O=C(C1CCCO1)N1N=C(c2ccc(Br)cc2)CC1c1ccco1 (stereo not drawn),-0.195
16,O=C(CCN1C(=O)c2ccccc2C1=O)Nc1ccc(-c2nc3ccccc3o2)cc1,-0.0516
17,Cc1ccccc1Cn1ccc(NC(=O)c2nc3ncccn3n2)n1,-1.29
18,S=C(NCC1CCCCC1)Nc1ccc(Oc2ccccc2)cc1,0.317
19,O=C(Nc1ccc(F)c(F)c1)NC1CCCCC1,3.01 (active)
20,Cc1csc(NC(=O)CSc2nnc(-c3cc(C)on3)o2)n1,0.301
21,Cc1noc(C)c1S(=O)(=O)N1CCC(C(=O)N2CCN(C(=O)c3ccco3)CC2)CC1,-0.53
22,CCCNC(=O)C(Cc1ccccc1)NS(=O)(=O)c1ccc2c(c1)CCC(=O)N2 (stereo not drawn),0.179
23,CCn1c(=O)n(CC)c2cc([N+](=O)[O-])ccc21,-0.0668
24,O=C1CC(c2ccncc2)c2cc3c(cc2N1)OCO3 (stereo not drawn),0.106
25,c1ccc(-c2nnc3ccc(N4CCCC4)nn23)cc1,-4.38 (active)
26,COc1ccccc1NS(=O)(=O)c1ccc(C)c(NC(=O)c2ccc(S(=O)(=O)N3CCCCCC3)cc2)c1,-0.106
27,CCN(CC)S(=O)(=O)c1ccc(NC(=O)Cn2cnc3ccccc3c2=O)cc1,-0.403

row,Structure (SMILES),z-score
1,Cc1c(C(=O)Nc2ccccc2)cn2c(nc3ccccc32)c1C#N,-0.348
2,Nn1c(Cc2cccc3ccccc23)nnc1SCCOc1ccc(Br)cc1,-0.185
3,O=C(CSc1nc(O)cc(=O)n1-c1ccccc1)N1CCCCC1,4.46 (active)
4,COc1ccccc1CNCc1ccc(OC)c(OC)c1OC,2.07
5,Fc1ccccc1NC(=S)NCCc1ccccc1,0.134
6,CCCc1cc(-c2n[nH]c(=S)n2C(C)c2ccccc2)cs1 (stereo not drawn),10.9 (active)
7,COc1ccc(CCNC(=O)CCSc2nc(-c3ccco3)cc(C(F)(F)F)n2)cc1OC,-2.59
8,COc1cc(CC(=O)Nc2ccc3nc(C)sc3c2)cc(OC)c1OC,-0.158
9,Cc1ccc(Nc2c([N+](=O)[O-])cc(C(=O)N3CC(=O)Nc4ccccc43)cc2[N+](=O)[O-])c(C)c1,-0.162
10,COc1ccc(CCNC(=O)c2nc3ncccn3n2)cc1OC,0.169
11,COc1ccc(CNC(=O)COC(=O)CCC2CCCCC2)cc1,-0.328
12,CCOc1ccc(C2c3c(oc4ccccc4c3=O)C(=O)N2CCCN2CCOCC2)cc1 (stereo not drawn),-0.851
13,COc1ccc(Nc2ccc(S(=O)(=O)N3CCCCC3)cc2[N+](=O)[O-])cc1OC,2.43
14,CCC(Sc1nc2ccc(C)cc2[nH]1)C(=O)O (stereo not drawn),0.179
15,COc1ccc(CN2C(=O)c3ccccc3C(/C=N\OCc3ccc(F)cc3)C2=O)cc1 (stereo not drawn),0.722
16,Cc1ccc(S(=O)(=O)Nc2ccc3nc(C)sc3c2)cc1,-0.613
17,CCN(CC)CCN1C(=O)c2oc3ccccc3c(=O)c2C1c1ccccc1 (stereo not drawn),3.81 (active)
18,Nc1nc2c(F)cccc2s1,-0.0918
19,CCC(CC)c1nnc(NC(=O)Oc2ccccc2)s1,-0.366
20,O=c1c2ccc(Cl)cc2[nH]c(=S)n1CCC1=CCCCC1,5.05 (active)
21,CC(O)CN(C)CC/C=C1/c2ccccc2CSc2ccccc21 (stereo not drawn),0.694
22,COC(=O)CSC1=C(C#N)C(c2sccc2C)CC(=O)N1 (stereo not drawn),0.174
23,COc1ccccc1NC(=S)NCCc1ccccc1,-0.188
24,CCC1CCCCN1C(=S)Nc1ccc(C(C)=O)cc1 (stereo not drawn),-0.196
25,C/C(=N\NC(=O)c1cccc(F)c1)c1ccc(Br)s1,7.29 (active)
26,Cc1cc(-c2n[nH]c(=S)n2/N=C/c2ccc(Br)s2)n[nH]1,4.55 (active)
